The record followed here is the supplement of paper PMC8253809.

“And” between values parts separate entries of the source, which are not always exact repeats. Equal values may be shown once.

The first experiment concerns DIPGX37 (H3.3 K27M diffuse intrinsic pontine glioma line). The experiment is described as follows: growth inhibition (% activity, log2 RLU normalised to DMSO / staurosporine); higher = more growth inhibition. The conditions noted are these: 33 µM. Summed up: (§1)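 In triplicate, pHGG cell lines and H9-derived neural stem cells were treated for 7 days at 37 °C, 5% CO2 with approved drugs at a single final concentration of about 33 μM, added by pin tool. CellTiter-Glo luminescence, after log2 transformation, was normalised on each plate to % activity between solvent and positive control wells. Growth inhibition is reported as the median across replicates.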
As for `O=C(O)c1cccnc1Nc1cccc(C(F)(F)F)c1`, the growth inhibition worked out at 3.58%.
As to `C=C(c1ccc(C(=O)O)cc1)c1cc2c(cc1C)C(C)(C)CCC2(C)C`, the growth inhibition is -3.45%.
`CC1(C)S[C@@H]2[C@H](NC(=O)Cc3ccccc3)C(=O)N2[C@H]1C(=O)O`: the growth inhibition turned out to be 1.76%.
Same read-out and setting: the figure for `Cc1cn(C2C=CC(CO)O2)c(=O)[nH]c1=O` (stereo not drawn) is -1.7%; for `CC(C)(C)C(=O)C(Oc1ccc(Cl)cc1)n1ccnc1` (stereo not drawn) it is 1.56%.
Same read-out and setting: the figure for `Cc1ccc(S(=O)(=O)NC(=O)NN2CCCCCC2)cc1` is 0.973%; for `Cc1cc(C2CCCCC2)n(O)c(=O)c1` it is 7.69% and 8.51%; for `OCCOCCN1CCN(C(c2ccccc2)c2ccc(Cl)cc2)CC1` (stereo not drawn) it is 0.602%.
For `Oc1c(Br)cc(Br)c2cccnc12`, the growth inhibition was 0.213%.
With `COC(=O)C1=CO[C@@H](O[C@@H]2O[C@H](CO)[C@@H](O)[C@H](O)[C@H]2O)[C@@H]2C(CO)=CC[C@H]12`, the growth inhibition is -0.171%.
Take `CCn1cc(C(=O)O)c(=O)c2ccc(C)nc21`: the growth inhibition was -2.18%.
As for `CCOC(=O)c1ccc(N)cc1`, the growth inhibition was 0.286%.
Consider `CCCN1CCCC[C@H]1C(=O)Nc1c(C)cccc1C`, for which the growth inhibition worked out at 1.83%.
As to `CC(C)[C@H]1CC[C@H](C(=O)N[C@H](Cc2ccccc2)C(=O)O)CC1`, the growth inhibition was 0.294%.
Still for that read-out and setting: the figure for `NS(=O)(=O)c1cc2c(cc1Cl)NC(C(Cl)Cl)NS2(=O)=O` (stereo not drawn) is 4.01%.
Regarding `COc1cc2c(cc1OC)CC(=O)N(CCCN(C)C[C@H]1Cc3cc(OC)c(OC)cc31)CC2`, the growth inhibition worked out at 1.83%.
Take `CCCc1nc(C)c2c(=O)nc(-c3cc(S(=O)(=O)N4CCN(CC)CC4)ccc3OCC)[nH]n12`: the growth inhibition was -1.39%.
As for `CCC(C)n1ncn(-c2ccc(N3CCN(c4ccc(OCC5COC(Cn6cncn6)(c6ccc(Cl)cc6Cl)O5)cc4)CC3)cc2)c1=O` (stereo not drawn), the growth inhibition was determined as 1.27%.
On the same count and under the same terms, the value for `Cc1onc(-c2ccccc2)c1-c1ccc(S(N)(=O)=O)cc1` was 1.05%; that for `C#C[C@]1(O)CC[C@H]2[C@@H]3CCC4=CC(=O)CC[C@@H]4[C@H]3CC[C@@]21C` was 3.5%; that for `N=C(N)c1ccc(N=NNc2ccc(C(=N)N)cc2)cc1` was -3.98%.
For the compound `O[C@@H]1CO[C@H]2[C@@H]1OC[C@@H]2O`, the growth inhibition was 0.0638%.
Consider `CC[C@H]1OC(=O)[C@H](C)[C@@H](O[C@H]2C[C@@](C)(OC)[C@@H](O)[C@H](C)O2)[C@H](C)[C@@H](O[C@@H]2O[C@H](C)C[C@H](N(C)C)[C@H]2O)[C@](C)(O)C[C@@H](C)[C@@H]2N[C@@H](COCCOC)O[C@H]([C@H]2C)[C@]1(C)O`, for which the growth inhibition was -1.4%.
Regarding `CC(C)NCC(O)COc1cccc2ccccc12` (stereo not drawn), the growth inhibition is -0.496%.
With `N#CC1(c2ccc(NC(=O)c3cccnc3NCc3ccncc3)cc2)CCCC1`, the growth inhibition is -3.69%.
As to `Clc1ccc2c(c1)C(N1CCNCC1)=Nc1ccccc1O2`, the growth inhibition stood at 1.52%.
With `C=C1CCC(O)CC1=CC=C1CCCC2(C)C1CCC2C(C)CCCC(C)(C)O` (stereo not drawn), the growth inhibition stood at 2.58%.
`CC(=O)Oc1cc(C(F)(F)F)ccc1C(=O)O`: the growth inhibition is -1.02%.
With `O=c1ccc2ccccc2o1`, the growth inhibition stood at 0.196%.
With `Cc1c(O)c(=O)ccn1C`, the growth inhibition is -0.497%.
In the case of `CN(C)CCC=C1c2ccccc2CCc2ccccc21`, the growth inhibition came to 2.57%.
On the same count and under the same terms, the value for `CC(C)(C(=O)O)c1ccc(C(O)CCCN2CCC(C(O)(c3ccccc3)c3ccccc3)CC2)cc1` (stereo not drawn) was -1.1%; that for `C[C@@H](O)[C@H]1C(=O)N2C(C(=O)OCOC(=O)C(C)(C)C)=C(SC3CN(C4=NCCS4)C3)[C@H](C)[C@H]12` was 2.3%; that for `Cc1c(Nc2ncccc2C(=O)O)cccc1C(F)(F)F` was 2.84%.
For `CCCCCCCN(CC)CCCC(O)c1ccc(NS(C)(=O)=O)cc1` (stereo not drawn), the growth inhibition was found to be 0.859%.
`COc1ccccc1N1CCN(CCCNc2cc(=O)n(C)c(=O)n2C)CC1`: the growth inhibition was 2.3%.
On to `Cc1ncc([N+](=O)[O-])n1CC(C)O` (stereo not drawn), for which the growth inhibition is -0.804%.
For the compound `CC[C@H]1OC(=O)[C@H](C)[C@@H](O[C@H]2C[C@@](C)(OC)[C@@H](O)[C@H](C)O2)[C@H](C)[C@@H](O[C@@H]2O[C@H](C)C[C@H](N(C)C)[C@H]2O)[C@](C)(O)C[C@@H](C)/C(=N\OCOCCOC)[C@H](C)[C@@H](O)[C@]1(C)O`, the growth inhibition is -0.523%.
As to `N=S(=O)(O)Cc1noc2ccccc12`, the growth inhibition is -1.83%.

Another experiment has as its system DIPGX7 (H3.3 K27M diffuse intrinsic pontine glioma line). The experiment is described as above. The conditions noted are these: 33 µM. Summed up: as §1
Take `O=C(O)c1cccnc1Nc1cccc(C(F)(F)F)c1`: the growth inhibition is -0.0228%.
Regarding `C=C(c1ccc(C(=O)O)cc1)c1cc2c(cc1C)C(C)(C)CCC2(C)C`, the growth inhibition came to 11%.
In the case of `CC1(C)S[C@@H]2[C@H](NC(=O)Cc3ccccc3)C(=O)N2[C@H]1C(=O)O`, the growth inhibition is 0.712%.
With `Cc1cn(C2C=CC(CO)O2)c(=O)[nH]c1=O` (stereo not drawn), the growth inhibition is -0.477%.
For `CC(C)(C)C(=O)C(Oc1ccc(Cl)cc1)n1ccnc1` (stereo not drawn), the growth inhibition stood at 3.93%.
With `Cc1ccc(S(=O)(=O)NC(=O)NN2CCCCCC2)cc1`, the growth inhibition was -0.7%.
In the case of `Cc1cc(C2CCCCC2)n(O)c(=O)c1`, the growth inhibition was 54.5% and 43.2%.
For `OCCOCCN1CCN(C(c2ccccc2)c2ccc(Cl)cc2)CC1` (stereo not drawn), the growth inhibition is 4.59%.
Still for that read-out and setting: the figure for `Oc1c(Br)cc(Br)c2cccnc12` is 1.4%; for `COC(=O)C1=CO[C@@H](O[C@@H]2O[C@H](CO)[C@@H](O)[C@H](O)[C@H]2O)[C@@H]2C(CO)=CC[C@H]12` it is -2.08%.
For `CCn1cc(C(=O)O)c(=O)c2ccc(C)nc21`, the growth inhibition was -0.91%.
As to `CCOC(=O)c1ccc(N)cc1`, the growth inhibition was -0.777%.
For `CCCN1CCCC[C@H]1C(=O)Nc1c(C)cccc1C`, the growth inhibition was 0.26%.
`CC(C)[C@H]1CC[C@H](C(=O)N[C@H](Cc2ccccc2)C(=O)O)CC1`: the growth inhibition was determined as 0.0113%.
For the compound `NS(=O)(=O)c1cc2c(cc1Cl)NC(C(Cl)Cl)NS2(=O)=O` (stereo not drawn), the growth inhibition is 3.24%.
Regarding `COc1cc2c(cc1OC)CC(=O)N(CCCN(C)C[C@H]1Cc3cc(OC)c(OC)cc31)CC2`, the growth inhibition worked out at 1.52%.
`CCCc1nc(C)c2c(=O)nc(-c3cc(S(=O)(=O)N4CCN(CC)CC4)ccc3OCC)[nH]n12`: the growth inhibition was -0.617%.
Regarding `CCC(C)n1ncn(-c2ccc(N3CCN(c4ccc(OCC5COC(Cn6cncn6)(c6ccc(Cl)cc6Cl)O5)cc4)CC3)cc2)c1=O` (stereo not drawn), the growth inhibition was 1.59%.
As to `Cc1onc(-c2ccccc2)c1-c1ccc(S(N)(=O)=O)cc1`, the growth inhibition turned out to be 0.883%.
For `C#C[C@]1(O)CC[C@H]2[C@@H]3CCC4=CC(=O)CC[C@@H]4[C@H]3CC[C@@]21C`, the growth inhibition turned out to be 1.4%.
For the compound `N=C(N)c1ccc(N=NNc2ccc(C(=N)N)cc2)cc1`, the growth inhibition was -0.967%.
Turning to `O[C@@H]1CO[C@H]2[C@@H]1OC[C@@H]2O`, the growth inhibition is -2.43%.
On to `CC[C@H]1OC(=O)[C@H](C)[C@@H](O[C@H]2C[C@@](C)(OC)[C@@H](O)[C@H](C)O2)[C@H](C)[C@@H](O[C@@H]2O[C@H](C)C[C@H](N(C)C)[C@H]2O)[C@](C)(O)C[C@@H](C)[C@@H]2N[C@@H](COCCOC)O[C@H]([C@H]2C)[C@]1(C)O`, for which the growth inhibition is -1.51%.
As for `CC(C)NCC(O)COc1cccc2ccccc12` (stereo not drawn), the growth inhibition is -0.508%.
Regarding `N#CC1(c2ccc(NC(=O)c3cccnc3NCc3ccncc3)cc2)CCCC1`, the growth inhibition amounted to 2.91%.
Turning to `Clc1ccc2c(c1)C(N1CCNCC1)=Nc1ccccc1O2`, the growth inhibition was determined as 1.07%.
Same read-out and setting: the figure for `C=C1CCC(O)CC1=CC=C1CCCC2(C)C1CCC2C(C)CCCC(C)(C)O` (stereo not drawn) is 3.34%; for `CC(=O)Oc1cc(C(F)(F)F)ccc1C(=O)O` it is -1.55%.
As for `O=c1ccc2ccccc2o1`, the growth inhibition was -0.587%.
Regarding `Cc1c(O)c(=O)ccn1C`, the growth inhibition is -0.173%.
For `CN(C)CCC=C1c2ccccc2CCc2ccccc21`, the growth inhibition was determined as 1.28%.
For the compound `CC(C)(C(=O)O)c1ccc(C(O)CCCN2CCC(C(O)(c3ccccc3)c3ccccc3)CC2)cc1` (stereo not drawn), the growth inhibition amounted to 0.287%.
On to `C[C@@H](O)[C@H]1C(=O)N2C(C(=O)OCOC(=O)C(C)(C)C)=C(SC3CN(C4=NCCS4)C3)[C@H](C)[C@H]12`, for which the growth inhibition is 0.926%.
As to `Cc1c(Nc2ncccc2C(=O)O)cccc1C(F)(F)F`, the growth inhibition came out at 0.522%.
Still for that read-out and setting: the value for `CCCCCCCN(CC)CCCC(O)c1ccc(NS(C)(=O)=O)cc1` (stereo not drawn) was 2.25%; that for `COc1ccccc1N1CCN(CCCNc2cc(=O)n(C)c(=O)n2C)CC1` was -0.071%; that for `Cc1ncc([N+](=O)[O-])n1CC(C)O` (stereo not drawn) was -1.3%.
As to `CC[C@H]1OC(=O)[C@H](C)[C@@H](O[C@H]2C[C@@](C)(OC)[C@@H](O)[C@H](C)O2)[C@H](C)[C@@H](O[C@@H]2O[C@H](C)C[C@H](N(C)C)[C@H]2O)[C@](C)(O)C[C@@H](C)/C(=N\OCOCCOC)[C@H](C)[C@@H](O)[C@]1(C)O`, the growth inhibition was -0.0281%.
The same measure, in the same setting: the value for `N=S(=O)(O)Cc1noc2ccccc12` was -1.41%.
